# Reference: publication PMC7862700, “An all-to-all approach to the identification of sequence-specific readers for epigenetic DNA modifications on cytosine”
# Key:
# Experiment in all cases: DAPPL (digital affinity profiling via proximity ligation, sequencing); 10 mM Tris-HCl pH 7.5, 50 mM NaCl, 1 mM DTT, 4% glycerol, room temperature, 30 min; GST-TFs on glutathione beads, 16-mer random dsDNA library, 0.1% formaldehyde crosslink after washing; high values mean tight binding
# FLI1 = molecular target: T1, FLI1 (Homo sapiens, UniProt Q01543 1-452); conditions: protein: recombinant; tags: N-terminal GST; dsDNA, one strand shown
# T1 sequence: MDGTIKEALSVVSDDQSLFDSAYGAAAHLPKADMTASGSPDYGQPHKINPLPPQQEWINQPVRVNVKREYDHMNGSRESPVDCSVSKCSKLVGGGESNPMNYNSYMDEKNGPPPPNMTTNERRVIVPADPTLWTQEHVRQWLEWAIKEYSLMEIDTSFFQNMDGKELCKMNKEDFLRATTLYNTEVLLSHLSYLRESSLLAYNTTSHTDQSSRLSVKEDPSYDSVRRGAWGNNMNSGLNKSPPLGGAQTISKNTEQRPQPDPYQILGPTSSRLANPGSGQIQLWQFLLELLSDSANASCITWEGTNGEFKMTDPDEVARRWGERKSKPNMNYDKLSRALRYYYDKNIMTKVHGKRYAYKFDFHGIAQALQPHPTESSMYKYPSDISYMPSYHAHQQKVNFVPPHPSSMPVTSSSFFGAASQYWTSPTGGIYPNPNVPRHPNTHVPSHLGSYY
# Method in brief: (§1)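 Each value of binding signal is a hexamer's read frequency for a factor divided by the same hexamer's frequency in the tag-only sample. Barcoded, bead-captured GST fusions of human transcription factors made in yeast were pooled with that sample and incubated with 200 nmole of a random double-stranded 16-mer DNA library in Tris/NaCl/DTT/glycerol buffer at room temperature for 30 min. Washing, 0.1% formaldehyde crosslinking, proximity ligation, PCR and Illumina NextSeq500 sequencing followed.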
# ELK1 = molecular target: T2, ELK1 (Homo sapiens, UniProt P19419 1-428); conditions: protein: recombinant; tags: N-terminal GST; dsDNA, one strand shown
# T2 sequence: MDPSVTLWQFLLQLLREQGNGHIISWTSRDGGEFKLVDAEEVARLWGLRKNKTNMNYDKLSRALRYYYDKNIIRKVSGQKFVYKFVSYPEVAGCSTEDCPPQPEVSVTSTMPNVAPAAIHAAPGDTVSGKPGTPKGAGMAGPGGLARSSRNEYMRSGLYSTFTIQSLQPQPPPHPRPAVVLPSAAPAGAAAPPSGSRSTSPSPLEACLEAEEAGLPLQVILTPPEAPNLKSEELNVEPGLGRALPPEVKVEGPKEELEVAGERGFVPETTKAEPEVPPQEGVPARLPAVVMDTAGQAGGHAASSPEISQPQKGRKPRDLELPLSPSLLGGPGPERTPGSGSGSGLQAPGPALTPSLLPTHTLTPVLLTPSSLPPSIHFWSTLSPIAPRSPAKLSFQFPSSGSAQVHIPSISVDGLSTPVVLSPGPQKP
# Method in brief: as §1
# GABPA = molecular target: T3, GABPA (Homo sapiens, UniProt Q06546 1-454); conditions: protein: recombinant; tags: N-terminal GST; dsDNA, one strand shown
# T3 sequence: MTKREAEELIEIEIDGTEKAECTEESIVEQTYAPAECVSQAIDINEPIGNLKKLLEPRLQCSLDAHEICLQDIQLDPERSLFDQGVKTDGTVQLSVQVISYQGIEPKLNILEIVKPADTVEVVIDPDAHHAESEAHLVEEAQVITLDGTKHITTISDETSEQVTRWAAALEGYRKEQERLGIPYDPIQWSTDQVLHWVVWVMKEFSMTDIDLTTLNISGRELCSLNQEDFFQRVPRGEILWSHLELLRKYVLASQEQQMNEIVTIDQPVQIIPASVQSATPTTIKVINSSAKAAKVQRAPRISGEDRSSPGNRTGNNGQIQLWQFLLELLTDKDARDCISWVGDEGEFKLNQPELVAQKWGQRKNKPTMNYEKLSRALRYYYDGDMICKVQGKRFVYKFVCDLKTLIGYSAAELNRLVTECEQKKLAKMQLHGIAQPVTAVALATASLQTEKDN
# Method in brief: as §1
# ERG = molecular target: T4, ERG (Homo sapiens, UniProt P11308 1-479); conditions: protein: recombinant; tags: N-terminal GST; dsDNA, one strand shown
# T4 sequence: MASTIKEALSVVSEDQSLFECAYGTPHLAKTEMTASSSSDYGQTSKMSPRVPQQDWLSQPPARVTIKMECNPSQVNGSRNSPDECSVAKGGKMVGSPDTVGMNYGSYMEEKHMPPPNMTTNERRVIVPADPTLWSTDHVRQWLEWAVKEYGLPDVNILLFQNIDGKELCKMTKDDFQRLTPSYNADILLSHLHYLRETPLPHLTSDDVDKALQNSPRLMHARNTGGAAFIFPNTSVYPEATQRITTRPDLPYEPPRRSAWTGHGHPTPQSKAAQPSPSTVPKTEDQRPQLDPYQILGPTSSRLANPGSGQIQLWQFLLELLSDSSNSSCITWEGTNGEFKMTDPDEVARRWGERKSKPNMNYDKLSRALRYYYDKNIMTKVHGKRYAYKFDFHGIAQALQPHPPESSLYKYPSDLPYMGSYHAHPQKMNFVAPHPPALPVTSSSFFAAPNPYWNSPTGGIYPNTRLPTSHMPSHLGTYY
# Method in brief: as §1
# ELF1 = ELF1 (Homo sapiens, UniProt P32519 1-619); conditions: protein: recombinant; tags: N-terminal GST; dsDNA, one strand shown
# Sequence of ELF1 (P32519 whole entry): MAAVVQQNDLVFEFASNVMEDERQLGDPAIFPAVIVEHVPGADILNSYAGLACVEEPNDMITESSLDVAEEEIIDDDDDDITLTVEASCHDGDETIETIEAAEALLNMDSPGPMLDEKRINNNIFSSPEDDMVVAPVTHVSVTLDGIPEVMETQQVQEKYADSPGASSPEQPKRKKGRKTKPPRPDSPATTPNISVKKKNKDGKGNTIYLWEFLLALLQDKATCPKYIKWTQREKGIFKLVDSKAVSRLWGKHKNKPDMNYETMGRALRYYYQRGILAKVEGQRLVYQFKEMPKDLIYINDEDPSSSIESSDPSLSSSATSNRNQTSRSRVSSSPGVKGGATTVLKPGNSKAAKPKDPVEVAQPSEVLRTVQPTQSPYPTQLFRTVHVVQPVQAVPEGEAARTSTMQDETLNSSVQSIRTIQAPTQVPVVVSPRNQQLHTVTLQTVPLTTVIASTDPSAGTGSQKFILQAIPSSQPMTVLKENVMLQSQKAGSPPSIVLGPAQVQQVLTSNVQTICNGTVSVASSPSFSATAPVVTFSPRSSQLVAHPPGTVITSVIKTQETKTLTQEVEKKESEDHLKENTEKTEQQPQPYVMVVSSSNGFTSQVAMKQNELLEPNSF
# Method in brief: as §1
# EHF = molecular target: T5, EHF (Homo sapiens, UniProt Q9NZC4 1-300); conditions: protein: recombinant; tags: N-terminal GST; dsDNA, one strand shown
# T5 sequence: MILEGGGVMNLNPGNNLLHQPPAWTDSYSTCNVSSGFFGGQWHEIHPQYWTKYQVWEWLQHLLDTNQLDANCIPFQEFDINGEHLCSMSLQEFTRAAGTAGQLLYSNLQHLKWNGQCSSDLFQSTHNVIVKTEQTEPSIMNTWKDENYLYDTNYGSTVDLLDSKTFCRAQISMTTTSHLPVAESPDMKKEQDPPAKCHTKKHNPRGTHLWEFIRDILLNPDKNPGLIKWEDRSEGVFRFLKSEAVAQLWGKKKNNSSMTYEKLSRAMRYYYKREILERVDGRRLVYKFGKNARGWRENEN
# Method in brief: as §1
# SPI1 = SPI1 (Homo sapiens, UniProt P17947 1-270); conditions: protein: recombinant; tags: N-terminal GST; dsDNA, one strand shown
# Method in brief: as §1
# SPIB = SPIB (Homo sapiens, UniProt Q01892 1-262); conditions: protein: recombinant; tags: N-terminal GST; dsDNA, one strand shown
# Sequence of SPIB (Q01892 whole entry): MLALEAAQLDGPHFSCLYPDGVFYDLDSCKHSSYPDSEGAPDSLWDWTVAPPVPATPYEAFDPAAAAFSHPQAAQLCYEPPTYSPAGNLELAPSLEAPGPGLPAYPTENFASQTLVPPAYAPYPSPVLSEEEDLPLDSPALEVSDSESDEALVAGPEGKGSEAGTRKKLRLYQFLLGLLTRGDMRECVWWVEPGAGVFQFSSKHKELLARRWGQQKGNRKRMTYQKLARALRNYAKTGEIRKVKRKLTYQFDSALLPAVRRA
# Method in brief: as §1
# ELK3 = molecular target: T6, ELK3 (Homo sapiens, UniProt P41970 1-407); conditions: protein: recombinant; tags: N-terminal GST; dsDNA, one strand shown
# T6 sequence: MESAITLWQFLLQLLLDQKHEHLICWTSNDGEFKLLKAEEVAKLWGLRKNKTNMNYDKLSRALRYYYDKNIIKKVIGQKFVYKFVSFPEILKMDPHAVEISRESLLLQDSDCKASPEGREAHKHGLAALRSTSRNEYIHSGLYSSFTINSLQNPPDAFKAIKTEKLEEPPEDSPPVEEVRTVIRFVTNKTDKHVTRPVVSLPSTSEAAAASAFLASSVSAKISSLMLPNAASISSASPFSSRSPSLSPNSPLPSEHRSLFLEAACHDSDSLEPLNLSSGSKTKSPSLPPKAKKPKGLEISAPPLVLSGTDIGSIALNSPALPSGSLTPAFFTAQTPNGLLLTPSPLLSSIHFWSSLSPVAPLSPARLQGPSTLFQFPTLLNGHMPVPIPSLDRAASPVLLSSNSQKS
# Method in brief: as §1
# FEV = molecular target: T7, FEV (Homo sapiens, UniProt Q99581 1-238); conditions: protein: recombinant; tags: N-terminal GST; dsDNA, one strand shown
# T7 sequence: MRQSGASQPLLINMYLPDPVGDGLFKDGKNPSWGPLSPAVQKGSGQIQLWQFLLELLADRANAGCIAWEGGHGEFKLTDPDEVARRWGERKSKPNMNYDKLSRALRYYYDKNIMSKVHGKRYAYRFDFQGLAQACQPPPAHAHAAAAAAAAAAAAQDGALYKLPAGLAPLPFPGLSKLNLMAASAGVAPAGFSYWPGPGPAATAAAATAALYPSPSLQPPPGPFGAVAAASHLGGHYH
# Method in brief: as §1
# ETV5 = ETV5 (Homo sapiens, UniProt P41161 1-510); conditions: protein: recombinant; tags: N-terminal GST; dsDNA, one strand shown
# Sequence of ETV5 (P41161 whole entry): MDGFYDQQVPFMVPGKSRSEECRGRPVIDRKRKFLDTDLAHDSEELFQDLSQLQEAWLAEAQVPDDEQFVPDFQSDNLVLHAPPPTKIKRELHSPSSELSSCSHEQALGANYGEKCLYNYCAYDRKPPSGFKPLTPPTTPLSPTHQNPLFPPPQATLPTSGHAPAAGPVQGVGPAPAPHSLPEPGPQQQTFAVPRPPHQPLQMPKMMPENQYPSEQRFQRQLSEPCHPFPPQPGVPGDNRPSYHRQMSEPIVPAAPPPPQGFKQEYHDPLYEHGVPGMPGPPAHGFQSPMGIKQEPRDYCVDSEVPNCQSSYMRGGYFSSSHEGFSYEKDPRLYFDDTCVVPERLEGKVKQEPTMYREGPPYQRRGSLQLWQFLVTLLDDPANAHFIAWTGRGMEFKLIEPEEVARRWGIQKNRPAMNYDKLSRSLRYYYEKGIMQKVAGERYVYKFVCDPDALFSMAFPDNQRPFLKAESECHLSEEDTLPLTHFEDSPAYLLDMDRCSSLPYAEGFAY
# Method in brief: as §1
# HSF1 = HSF1 (Homo sapiens, UniProt Q00613 1-529); conditions: protein: recombinant; tags: N-terminal GST; chain copies: 3; dsDNA, one strand shown
# Sequence of HSF1 (Q00613 whole entry): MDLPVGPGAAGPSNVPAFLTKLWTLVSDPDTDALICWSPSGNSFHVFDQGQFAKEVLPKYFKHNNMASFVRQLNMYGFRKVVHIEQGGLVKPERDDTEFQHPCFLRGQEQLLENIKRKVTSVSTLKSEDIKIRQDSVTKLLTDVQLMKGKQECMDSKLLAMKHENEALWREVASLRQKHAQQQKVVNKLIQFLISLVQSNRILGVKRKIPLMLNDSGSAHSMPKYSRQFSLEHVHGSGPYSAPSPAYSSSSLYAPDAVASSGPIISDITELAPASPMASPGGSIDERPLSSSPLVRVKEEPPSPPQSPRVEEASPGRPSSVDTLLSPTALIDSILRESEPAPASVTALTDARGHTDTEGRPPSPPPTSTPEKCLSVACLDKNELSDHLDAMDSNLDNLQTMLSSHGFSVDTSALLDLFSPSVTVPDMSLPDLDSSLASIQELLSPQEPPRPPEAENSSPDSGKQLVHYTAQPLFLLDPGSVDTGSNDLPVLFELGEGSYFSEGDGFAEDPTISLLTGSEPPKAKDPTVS
# Method in brief: as §1
# SPIC = molecular target: T8, SPIC (Homo sapiens, UniProt Q8N5J4 1-248); conditions: protein: recombinant; tags: N-terminal GST; dsDNA, one strand shown
# T8 sequence: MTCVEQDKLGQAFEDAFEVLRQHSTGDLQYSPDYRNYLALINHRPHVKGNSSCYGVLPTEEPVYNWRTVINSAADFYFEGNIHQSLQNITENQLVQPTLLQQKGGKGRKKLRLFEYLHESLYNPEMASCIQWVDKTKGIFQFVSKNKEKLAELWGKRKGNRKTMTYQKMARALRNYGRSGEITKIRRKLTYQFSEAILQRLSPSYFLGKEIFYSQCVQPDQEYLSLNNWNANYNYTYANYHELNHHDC
# Method in brief: as §1
# ELF4 = ELF4 (Homo sapiens, UniProt Q99607 1-663); conditions: protein: recombinant; tags: N-terminal GST; dsDNA, one strand shown
# Sequence of ELF4 (Q99607 whole entry): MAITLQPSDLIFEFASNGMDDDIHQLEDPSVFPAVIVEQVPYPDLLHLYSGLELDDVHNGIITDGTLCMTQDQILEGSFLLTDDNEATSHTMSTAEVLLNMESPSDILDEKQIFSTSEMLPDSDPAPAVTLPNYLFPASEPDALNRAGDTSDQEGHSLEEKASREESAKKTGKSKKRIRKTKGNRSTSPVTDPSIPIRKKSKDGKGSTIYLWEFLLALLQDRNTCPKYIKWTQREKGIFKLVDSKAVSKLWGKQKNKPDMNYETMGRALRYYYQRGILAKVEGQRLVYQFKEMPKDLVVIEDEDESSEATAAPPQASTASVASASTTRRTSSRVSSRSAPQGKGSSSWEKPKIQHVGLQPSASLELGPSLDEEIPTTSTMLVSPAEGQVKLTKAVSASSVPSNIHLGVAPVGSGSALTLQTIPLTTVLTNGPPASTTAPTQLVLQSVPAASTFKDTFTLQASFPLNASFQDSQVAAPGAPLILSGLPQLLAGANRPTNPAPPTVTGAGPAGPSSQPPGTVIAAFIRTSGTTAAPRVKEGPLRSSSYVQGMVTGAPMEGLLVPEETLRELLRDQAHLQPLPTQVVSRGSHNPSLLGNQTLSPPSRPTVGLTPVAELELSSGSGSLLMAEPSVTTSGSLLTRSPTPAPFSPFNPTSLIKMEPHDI
# Method in brief: as §1
# ELK4 = molecular target: T9, ELK4 (Homo sapiens, UniProt P28324-2 1-405); conditions: protein: recombinant; tags: N-terminal GST; dsDNA, one strand shown
# T9 sequence: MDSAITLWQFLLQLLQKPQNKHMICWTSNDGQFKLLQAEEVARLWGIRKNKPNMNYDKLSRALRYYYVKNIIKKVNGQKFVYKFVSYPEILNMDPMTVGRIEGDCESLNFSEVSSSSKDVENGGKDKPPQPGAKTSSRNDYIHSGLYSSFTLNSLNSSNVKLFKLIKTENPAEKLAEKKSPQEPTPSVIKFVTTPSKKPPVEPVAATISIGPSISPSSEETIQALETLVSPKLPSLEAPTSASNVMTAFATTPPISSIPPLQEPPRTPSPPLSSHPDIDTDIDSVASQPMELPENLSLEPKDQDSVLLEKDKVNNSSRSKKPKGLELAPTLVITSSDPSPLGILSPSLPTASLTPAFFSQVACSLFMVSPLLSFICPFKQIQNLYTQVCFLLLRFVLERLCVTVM
# Method in brief: as §1
# ETV2 = molecular target: T10, ETV2 (Homo sapiens, UniProt O00321 1-342); conditions: protein: recombinant; tags: N-terminal GST; dsDNA, one strand shown
# T10 sequence: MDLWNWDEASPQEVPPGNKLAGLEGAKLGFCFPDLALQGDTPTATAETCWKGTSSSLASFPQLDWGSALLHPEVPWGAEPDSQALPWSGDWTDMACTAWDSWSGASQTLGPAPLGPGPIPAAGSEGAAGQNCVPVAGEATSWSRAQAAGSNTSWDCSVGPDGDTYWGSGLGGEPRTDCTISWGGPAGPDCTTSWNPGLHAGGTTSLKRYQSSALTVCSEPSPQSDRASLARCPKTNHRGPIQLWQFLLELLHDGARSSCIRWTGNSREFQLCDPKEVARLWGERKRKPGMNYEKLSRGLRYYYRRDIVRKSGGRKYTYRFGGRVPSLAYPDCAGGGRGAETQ
# Method in brief: as §1
# ELF3 = molecular target: T11, ELF3 (Homo sapiens, UniProt P78545 1-371); conditions: protein: recombinant; tags: N-terminal GST; dsDNA, one strand shown
# T11 sequence: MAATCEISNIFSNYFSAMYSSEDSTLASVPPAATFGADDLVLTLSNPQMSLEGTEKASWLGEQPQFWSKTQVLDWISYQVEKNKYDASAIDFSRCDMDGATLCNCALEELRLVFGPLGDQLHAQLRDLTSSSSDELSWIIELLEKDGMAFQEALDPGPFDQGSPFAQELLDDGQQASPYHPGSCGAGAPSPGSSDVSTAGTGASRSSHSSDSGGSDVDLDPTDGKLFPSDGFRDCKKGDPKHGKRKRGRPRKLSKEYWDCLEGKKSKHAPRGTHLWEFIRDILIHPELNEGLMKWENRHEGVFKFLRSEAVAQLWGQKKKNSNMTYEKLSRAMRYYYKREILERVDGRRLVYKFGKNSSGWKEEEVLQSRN
# Method in brief: as §1
# CRX = CRX (Homo sapiens, UniProt O43186 1-299); conditions: protein: recombinant; tags: N-terminal GST; dsDNA, one strand shown
# Sequence of CRX (O43186 whole entry): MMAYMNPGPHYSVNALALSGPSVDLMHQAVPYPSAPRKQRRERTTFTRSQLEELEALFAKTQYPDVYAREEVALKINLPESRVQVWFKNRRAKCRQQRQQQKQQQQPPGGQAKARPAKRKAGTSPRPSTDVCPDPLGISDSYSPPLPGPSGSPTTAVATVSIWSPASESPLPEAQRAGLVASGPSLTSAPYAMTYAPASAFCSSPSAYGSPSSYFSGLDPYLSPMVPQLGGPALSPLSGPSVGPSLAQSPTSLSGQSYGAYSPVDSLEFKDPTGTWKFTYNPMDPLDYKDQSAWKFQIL
# Method in brief: as §1
# ETV1 = ETV1 (Homo sapiens, UniProt P50549 1-477); conditions: protein: recombinant; tags: N-terminal GST; dsDNA, one strand shown
# Sequence of ETV1 (P50549 whole entry): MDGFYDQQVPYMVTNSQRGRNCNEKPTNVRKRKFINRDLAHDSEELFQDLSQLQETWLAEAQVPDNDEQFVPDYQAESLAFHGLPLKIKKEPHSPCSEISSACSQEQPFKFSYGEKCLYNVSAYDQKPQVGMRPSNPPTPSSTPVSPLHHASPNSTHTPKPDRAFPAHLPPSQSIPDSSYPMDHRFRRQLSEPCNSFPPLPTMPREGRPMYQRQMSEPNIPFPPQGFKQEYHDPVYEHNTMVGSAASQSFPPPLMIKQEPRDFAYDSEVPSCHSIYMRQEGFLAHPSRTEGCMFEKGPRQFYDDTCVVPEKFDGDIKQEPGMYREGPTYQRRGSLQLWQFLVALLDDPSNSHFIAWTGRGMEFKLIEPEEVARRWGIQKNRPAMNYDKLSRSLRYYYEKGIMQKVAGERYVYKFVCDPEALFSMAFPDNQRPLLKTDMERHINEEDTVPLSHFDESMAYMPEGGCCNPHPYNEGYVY
# Method in brief: as §1
sequence,measurement,setting,value
TACTGT,binding signal,FLI1,"1.15 fold enrichment (6-mer frequency, TF over GST control)"
same,binding signal,ELK1,"1.21 fold enrichment (6-mer frequency, TF over GST control)"
same,binding signal,GABPA,"1.13 fold enrichment (6-mer frequency, TF over GST control)"
same,binding signal,ERG,"1.12 fold enrichment (6-mer frequency, TF over GST control)"
same,binding signal,ELF1,"1.12 fold enrichment (6-mer frequency, TF over GST control)"
same,binding signal,EHF,"1.19 fold enrichment (6-mer frequency, TF over GST control)"
same,binding signal,SPI1,"1.11 fold enrichment (6-mer frequency, TF over GST control)"
same,binding signal,SPIB,"1.12 fold enrichment (6-mer frequency, TF over GST control)"
same,binding signal,ELK3,"1.11 fold enrichment (6-mer frequency, TF over GST control)"
same,binding signal,FEV,"1.11 fold enrichment (6-mer frequency, TF over GST control)"
same,binding signal,ETV5,"1.15 fold enrichment (6-mer frequency, TF over GST control)"
same,binding signal,HSF1,"1.05 fold enrichment (6-mer frequency, TF over GST control)"
same,binding signal,SPIC,"1.1 fold enrichment (6-mer frequency, TF over GST control)"
same,binding signal,ELF4,"1.12 fold enrichment (6-mer frequency, TF over GST control)"
same,binding signal,ELK4,"1.25 fold enrichment (6-mer frequency, TF over GST control)"
same,binding signal,ETV2,"1.34 fold enrichment (6-mer frequency, TF over GST control)"
same,binding signal,ELF3,"1.03 fold enrichment (6-mer frequency, TF over GST control)"
same,binding signal,CRX,"1.11 fold enrichment (6-mer frequency, TF over GST control)"
same,binding signal,ETV1,"1.17 fold enrichment (6-mer frequency, TF over GST control)"
